Reference: PubChem BioAssay (Tox21)
Inconclusive results are not listed. The source made the active and inactive calls. Calls follow the shape of the full dose curve.

assay: qHTS assay to identify small molecule agonists of the endoplasmic reticulum stress response signaling pathway - cell viability counter screen (AID 1159517); conditions: ESRE-bla HeLa viability, CellTiter-Glo luminescence, 5 h; series mostly up to 61 µM; also: nearly all actives have a fitted effect of over 50% in size
From the text: U.S. Tox21 Program National Center for Advancing Translational Sciences [NCATS] NIH Chemical Genomics Center [NCGC] U.S. Environmental Protection Agency [EPA] National Institutes of Environmental Health Sciences [NIEHS] National Toxicology Program [NTP] U.S. Food and Drug Administration [FDA] Tox21 Assay Overview: Endoplasmic Reticulum (ER) plays an important role in cellular signaling, protein folding/maturation, stress response, lipid biosynthesis, calcium storage and release etc. Under stress conditions, proteins in ER misfold or unfold, and leading to the expression of ER stress responsive genes. ER stress has been associated with a variety of pathophysiological conditions such as cancer, inflammation, neurodegenerative diseases, diabetes, ischemic heart disease etc. To identify the compounds that induce ER stress response, an ER stress reporter cell line, CellSensor ESRE-bla HeLa (Life Technologies, Carlsbad, CA) containing a beta-lactamase reporter gene under control of the Endoplasmic reticulum Stress Response Element (ESRE) was used to screen Tox21 10K compound library. The cytotoxicity of the Tox21 compound library against the ESRE-bla HeLa cell line was tested in parallel by measuring cell viability using the CellTiter-Glo assay in the same wells.
Tox21 Assay Protocol Summary: ESRE-bla HeLa cells were dispensed at 1,500 cells/6 uL of assay medium per well into black wall/clear-bottom 1536-well plates using a Multidrop Combi (ThermoFisher Scientific, Waltham, MA) dispenser. After the assay plates were incubated at 37 C and 5% CO2 for an overnight, 23 nL of compounds dissolved in DMSO, positive controls or DMSO only was transferred to the assay plate by a Pintool station (Kalypsys, San Diego, CA). The assay plates were incubated at 37 C and 5% CO2 for 5 hr. One uL of LiveBLAzer B/G FRET substrate (Life Technologies) was added using a FRD (Flying Reagent Dispenser, Aurora Discovery, San Diego, CA) and the plates were incubated at room temperature for 2 hr. Fluorescence intensity (405 nm excitation, 460 nm and 530 nm emissions) was measured using an Envision plate reader (PerkinElmer, Shelton, CT). For cytotoxicity, 4 ul/well of CellTiter-Glo reagent was added into the assay plates using an FRD. After 30 min incubation at room temperature, the luminescence intensity was measured using a ViewLux plate reader (PerkinElmer).
% is scaled to controls: 0 for no effect and ±100 for the full control effect.

| Compound | outcome | activity change, negative = cytotoxicity |
| --- | --- | --- |
| CCNC(=O)NCCCOc1cccc(CN2CCCCC2)c1 | inactive | – |
| NC(=O)NC(=O)Cc1ccccc1 | inactive | – |
| O=C(COCCOCCOCC(=O)Nc1c(I)cc(I)c(C(=O)O)c1I)Nc1c(I)cc(I)c(C(=O)O)c1I | inactive | – |
| O=C(O)c1c(Cl)ccc(Cl)c1Cl | inactive | – |
| CCOC(=O)CC#N | inactive | – |
| O=C(O)c1ccccc1C(=O)OCc1ccccc1 | inactive | – |
| CNC(=O)C(c1ccccc1)c1ccccc1 | inactive | – |
| O=C1c2ccccc2-c2ccccc21 | inactive | – |
| BrC/C=C/CBr | inactive | – |
| C=CC(C)(O)CC/C=C(\C)CC (stereo not given) | inactive | – |
| CCCCCC1CCCC(=O)O1 (stereo not given) | inactive | – |
| CCCCOC(=O)C(=O)OCCCC | inactive | – |
| CCCCOC(=O)C(C)OC(=O)CCC (stereo not given) | inactive | – |
| Nc1nc(=O)n([C@@H]2O[C@H](CO)[C@@H](O)[C@@H]2F)cc1I | inactive | – |
| C[C@@H]1C[C@H]2[C@@H]3C[C@H](F)C4=CC(=O)C=C[C@]4(C)[C@@]3(F)[C@@H](O)C[C@]2(C)[C@@]1(O)C(=O)CO | inactive | – |
| COc1cccc2sc(N)nc12 | inactive | – |
| CN[C@@H]1[C@@H](O)[C@@H](O[C@@H]2[C@H](O)[C@H](O[C@H]3OC(CN)=CC[C@H]3N)[C@@H](N)C[C@H]2N)OCC1(C)O (stereo not given in full) | inactive | – |
| CCCOC(=O)CCCCC(=O)OCCC | inactive | – |
| CCCC(C)CC (stereo not given) | inactive | – |
| Cc1nc2ccccc2c(=O)o1 | inactive | – |

| Compound | outcome | activity change, negative = cytotoxicity |
| --- | --- | --- |
| COCCOCCOCCOC | inactive | – |
| C=COCCOCCOC=C | inactive | – |
| NS(=O)(=O)c1ccccc1OC(F)(F)F | inactive | – |
| CC(C)COC(=O)COc1ccc(Cl)cc1Cl | inactive | – |
| O=C(O)C(=O)Nc1cccc(-c2nn[nH]n2)c1 | inactive | – |
| NC(=O)NNC(N)=O | inactive | – |
| CCCCCCCCCCCCC | inactive | – |
| C=C[C@@H](C)CCC=C(C)C | inactive | – |
| CCOC(=O)OCC/C(SC(=O)OCC)=C(\C)N(C=O)Cc1cnc(C)nc1N | inactive | – |
| CC(C)(CO)[C@@H](O)C(=O)NCCCO | inactive | – |
| Cc1cc(O)c2c(c1)C(=O)c1cccc(O)c1C2=O | inactive | – |
| CCOc1ccc(NC(=O)OC(C)C)cc1OCC | inactive | – |
| O=CO | – | -1.24% [at 6.95 µM] (inactive) |
| CC1=CC[C@H](CC=O)C1(C)C | inactive | – |
| c1ccccc1 | inactive | – |
| O=S(=O)(O)CCO | inactive | – |
| C[C@H]1O[C@H](O[C@H]2[C@H](O)[C@@H](O)[C@@H](O[C@H]3[C@H](O)[C@@H](O)[C@H](O)O[C@@H]3CO)O[C@@H]2CO)[C@H](O)[C@@H](O)[C@@H]1N[C@H]1C=C(CO)[C@@H](O)[C@H](O)[C@H]1O | inactive | – |
| C[N+](C)(C)CC(O)CCl (stereo not given) | inactive | – |
| CN(C)CCOCCN(C)CCO | inactive | – |
| CC(=O)N1CCN(c2ccc(O)cc2)CC1 | inactive | – |
